High-throughput results from PubChem BioAssay.
ROC1-CUL1 inh – inhibitors of human ROC1-CUL1 ubiquitin ligase activity; inhibition, % at 10 µM; E3 ubiquitin-protein ligase RBX1 (Homo sapiens) + Cullin-1 (Homo sapiens), P62877+Q13616; 140,000 compounds, 0.6% hits; in vitro K48 di-Ub FRET, acceptor:donor ratio, 45 min; in the data active = inhibition above about 25%
* marks the source's active call; other numbers are inactive results. Only a selection was taken, and hits are over-represented in it overall.

SMILES	ROC1-CUL1 inh
CCN=C1CC=CC=C(C(=O)/C=C/c2ncccc2C)C1=O	36*
Cc1ccc(S(=O)(=O)Oc2cccc(/C=C3/C(=N)N4N=C(CC(C)C)SC4=NC3=O)c2)cc1	1
CCCCOc1ccc(C(=O)C2C(=O)C(=O)N(CCCOC)C2c2ccc(O)c(OC)c2)cc1C (stereo not given)	1
O=C1c2cc(S(=O)(=O)O)ccc2C(=O)c2c(Cl)cccc21	-3
C=CCn1c(SCc2ccccc2F)nc2sc3c(c2c1=O)CCC3	8
COc1ccc(-c2nn3c(-c4ccccc4OC)nnc3s2)cc1	2
O=C(Nc1ccc(S(=O)(=O)Nc2nccs2)cc1)C(F)(F)F	6
O=C1N=c2ccccc2=C1c1sc(Nc2ccc(Br)cc2)nc1O	4
COc1cc(/C=C2/C(=O)NN(c3ccc(F)cc3)C2=O)cc(Cl)c1O	-3
COc1cc(Cl)c(S(=O)(=O)NC2CCCC2)cc1Cl	0
Cc1nn2c(-c3cccc(C(F)(F)F)c3)nnc2s1	8
COc1ccc(OC)c(NC(=O)c2c(NCc3ccc(C)o3)sc3c2CCCCC3)c1	30*
COc1ccc(-c2ccc(CCC(=O)O)n2NC(N)=O)cc1	-4
CNC(=O)CSc1nc(-c2ccccc2)cs1	-5
CCOc1cc(C=C2C(=O)NC(=S)NC2=O)cc(Cl)c1OCc1ccc(C(=O)O)cc1	50*
c1ccc(-c2cc(N3CCCCC3)ncn2)cc1	-4
Cn1c(SCc2nc(-c3ccccc3)no2)nnc1-c1ccco1	9
C=CCn1c(SCc2ccccc2C)nnc1-c1ccncc1	-4
O=C(Cn1cc(SCc2c(F)cccc2Cl)c2ccccc21)N1CCCCC1	-5
Cc1nc(SCCN2CCOCC2)cc(-c2ccccc2)n1	-3
CCN1CCN(C(=O)C2CCN(C3CCN(Cc4ccccc4C)CC3)CC2)CC1	7
CCOc1cc(/C=C2\SC(=S)N(c3cccc(Cl)c3)C2=O)ccc1OCC(=O)O	33*
CCOc1ccccc1/C=C1\SC(=Nc2ccc(C(=O)OC)cc2)N(C)C1=O	-11
N#Cc1c(-c2ccccc2)cc(-c2cccs2)nc1SCCN1CCOCC1	0
COc1cc(C)c(Cl)c(C)c1S(=O)(=O)N1CCN(c2ccccc2)CC1	5
Cc1ccc(NC(=O)Cn2c(=O)n(Cc3nc(C)no3)c(=O)c3cc4c(cc32)OCO4)cc1	-1
